Screens: PubChem BioAssay, National Center for Advancing Translational Sciences (NCATS)
Lassa entry inh = blocks Lassa virus binding to or entry into cells; Lassa virus pseudotype entry inhibition, cell reporter; Potency, µM (doses to about 37.9 µM), without a hit: top-dose activity change, negative = inhibition, usual class: inhibitors; 300,000 tested, 1.2% active; AID 540256; calls by dose curve; tested in HEK293 cells; also: potency is read from the fitted curve at half-maximal effect; % is scaled to controls: 0 for no effect and ±100 for the full control effect; nearly all actives have a fitted effect of over 50% in size
MARV entry inh = Marburg virus entry inhibition; Marburg virus pseudotyped entry inhibition, cell reporter; Potency, µM (top dose mostly 37.8 µM), for inactives: top-dose activity change, negative = inhibition, usual class: inhibitors; 300,000 tested, 1.8% active; calls by dose curve; tested in HEK293 cells; also: potency is read from the fitted curve at half-maximal effect; % is scaled to controls: 0 for no effect and ±100 for the full control effect
HCMV inh = human cytomegalovirus inhibition; HFF cells, HCMV-luciferase reporter, 72 h; active compounds read low; activity change, negative = inhibition, % at 57.5 µM; 410,000 tested, 4.5% active; AID 1259415; in the data active = activity change below about -60%; inconclusive = no clear call, values can overlap the other calls; inactive = above about -39%; also: % is scaled to controls: 0 for no effect and ±100 for the full control effect
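After 16 h attachment at 37C, HFF cells received test compound and HCMV-luciferase (1 PFU/cell); reporter luminescence read 72 h later, data normalized against buffer-only and known inhibitor Salinomycin.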
SARS PLpro yeast = SARS-CoV PLP inhibition in yeast; S. cerevisiae expressing SARS-CoV PLpro, growth rescue; Potency, µM (top dose mostly 32.9 µM), for the others: at the top dose activity, positive = growth rescue, most hits filed as activators; 330,000 tested, 0.19% active; calls by dose curve; also: potency is read from the fitted curve at half-maximal effect; 0% is about no effect; nearly all actives have a fitted effect of over 55% in size
FMDV antiviral = foot and mouth disease virus antiviral activity | Potency, µM (titrated, usually from 57.9 µM), inactives show top-dose activity change, negative = inhibition, most hits filed as inhibitors | 410,000 tested, 1.2% active | FMDV antiviral cell-based qHTS; calls by dose curve; tested in HEK293T cells; also: read-out not given here; potency is read from the fitted curve at half-maximal effect; % is scaled to controls: 0 for no effect and ±100 for the full control effect; nearly all actives have a fitted effect of over 45% in size
HCV inhibitor = inhibitors of hepatitis C virus infection | Huh7.5.1 HCVcc-Cre infection, luciferase reporter, 44 h | Potency, µM (highest dose often 41.8 µM), for the others: at the highest dose activity change, negative = inhibition, hits mostly inhibitors | 340,000 tested, 3.4% active | AID 651820; active = well fitted inhibition curve with a large enough effect; inconclusive = small, poorly fitted or top-dose-only effect, or another doubt; inactive = no such curve, though single readings can be large or run the other way; also: potency is read from the fitted curve at half-maximal effect; % is scaled to controls: 0 for no effect and ±100 for the full control effect
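Compounds are dispensed onto cells plated 4 h earlier at 1,000 per well, with HCVcc-Cre virus (about 0.5 moi) added next. Following 44 h of culture, luminescent signal is measured for 15 sec after 15 min with substrate at room temperature.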
An asterisk follows results filed as active; ? = inconclusive; nt = no result shown; ! = a repeat was not active; [ ] = remark or other dose. Shown are actives, neighbours in structure and some others; about 8% of the full set was active somewhere.

SMILES | Lassa entry inh | MARV entry inh | HCMV inh | SARS PLpro yeast | FMDV antiviral | HCV inhibitor
COc1cc(C=O)ccc1OCCCOc1ccccc1C(=O)O | ? | ? | 26 | 1% | 8.9µM* | -13%
CC(C)(CO)Nc1nc(Nc2ccccc2)nc(Nc2ccccc2)n1 | 0% | -17% | -11 | 3% | -23% | 10µM*
Clc1ccc(-c2noc3ncnc(NCCCN4CCN(c5ccccc5)CC4)c23)cc1 | -24%[46.1 µM] | nt | ? | nt | ? | nt
C[C@H](NC(=O)OC(C)(C)C)c1nnc(SCc2c(F)cccc2Cl)o1 | -34%[46.1 µM] | 1%[46.1 µM] | -78* | nt | -30% | nt
COc1ccc(-c2nn3ncccc3c2-c2ccnc(Nc3cccc(C(F)(F)F)c3)n2)cc1 | 25µM* | nt | nt | nt | nt | nt
COc1ccc(/C=C2\SC(=S)N(CCCC(=O)Nc3ccccn3)C2=O)cc1OC | 0% | -9% | -99* | -3% | ? | ?
Cc1ccc(O)c(NC(=O)c2cc(-c3cccs3)on2)c1 | -27% | 8.9µM* | ? | 3% | 34% | 0%
Cc1ccc(-c2nc(S(=O)(=O)c3ccccc3)c(SCC(=O)NCC3CCCO3)o2)cc1 (stereo unspecified) | ? | -11%[46.1 µM] | -60* | -2% | -17% | ?
CC(=O)OC[C@H]1O[C@H](C/C=N/OC[C@@H](C)[C@H](OCc2ccccc2)C(C)C)C=C[C@@H]1OC(C)=O | nt | -10%[14.2 µM] | nt | nt | nt | nt
COc1cc(NS(=O)(=O)c2ccc(N/C=C(\C#N)c3nc4cc(Cl)ccc4o3)cc2)nc(OC)n1 | ? | ? | -86* | -5% | ? | -11%
O=C(Nc1ccccc1OC(F)F)c1ccn2ccnc2n1 | nt | nt | 9 | nt | nt | nt
C=CCCC1CN(Cc2ccc(OC)cc2)S(=O)(=O)c2c(NCc3cc(OC)c(OC)c(OC)c3)cccc2O1 (stereo unspecified) | nt | nt | -19 | nt | nt | nt
Cn1c(=O)c2cc(C(=O)NC3CCCCCC3)sc2c2ccccc21 | -16%[46.1 µM] | -3%[46.1 µM] | -81* | nt | -18% | nt
S=P(N1CCCCCC1)(N1CC1)N1CC1 | ? | 7.1µM* | 6 | nt | -15% | 7%
CCn1ncc(C2=NOC(C(=O)Nc3cnn(C45CC6CC(CC(C6)C4)C5)c3)C2)c1C (stereo unspecified) | ? | -25% | -83* | 6% | ? | -23%
CS(=O)(=O)Nc1cccc(NC(=O)c2ccc(-n3ccnc3)c3ccoc23)c1 | nt | nt | -63* | nt | -8% | nt
CCC(C)NCC(=O)Nc1cc(S(=O)(=O)N(CC)c2ccccc2)ccc1Cl (stereo unspecified) | ? | 21µM* | ? | 3% | 0% | ?
Cc1ccc(CN2C(=O)C(Cc3ccccc3)Nc3ncnc(N4CCOCC4)c32)cc1 (stereo unspecified) | nt | nt | -20 | nt | 0% | nt
COc1ccc(Cn2c(=O)[nH]c3cc(C(=O)N4CCN(c5ccccc5OC)CC4)ccc3c2=O)cc1 | ? | ? | nt | -11% | 18µM* | 10µM*
Cc1cc(C(=O)Nc2ccccc2)c(C)o1 | 0% | 16% | 8 | -13% | 14% | 10%
O=C(c1cc(COc2ccc3ncccc3c2)on1)N1CCCCCC1 | -23%[46.1 µM] | ? | -37 | 0% | -6% | ?
O=C(c1cccnc1)N1CC(=O)N2[C@@H](CO)[C@@H](c3ccc(Br)cc3)[C@@H]2C1 | nt | nt | -12 | nt | nt | nt
CN(C)CCCNS(=O)(=O)c1ccc(NC2CCCCCC2)c([N+](=O)[O-])c1 | -2%[46.1 µM] | ? | -69* | -1% | -26% | 5.6µM*
Nc1ncn([C@@H]2O[C@H](CO)[C@@H](O)[C@H]2O)c(=O)n1 | 4.1µM* | ? | ? | nt | 0% | -19%
Nn1c(-c2ccc(F)cc2)nc2ccccc2c1=O | nt | nt | -23 | -1% | -2% | 8%
SMILES | Lassa entry inh | MARV entry inh | HCMV inh | SARS PLpro yeast | FMDV antiviral | HCV inhibitor
O=c1cc(N2CCCC2)c2ccccc2o1 | -14% | 11%[46.1 µM] | -1 | 1% | -7% | 11µM*
COc1ccccc1/C=C/C(=O)N1CCOCC1 | ? | 3% | -72* | -5% | 1% | 4%
Cc1cc(Nc2ccc(C(C)C)cc2)nc(-n2nc(C)cc2C)n1 | ? | nt | -91* | nt | -24% | nt
CCCN(CCC)C(=O)CSc1nc2ccccc2c(=O)n1C1CCCC1 | -29% | ? | ? | -10% | -15% | 11µM*
O=C(N[C@H]1CC[C@@]23CCCN2C(=O)CCC[C@H]3[C@H]1Cc1ccccc1)c1ccc(C(F)(F)F)cc1 | nt | nt | -1 | nt | nt | nt
COc1cc(=O)n2c(c1C(=O)N(C)Cc1nccs1)CCN(Cc1c(F)ccc(F)c1F)CC2 | nt | nt | nt | nt | -1% | nt
CCOC(=O)[C@]12C[C@@H]3OCCN(C(=O)N[C@@H]1c1ccccc1)[C@@H]32 | nt | 2%[14.2 µM] | nt | nt | nt | nt
O=C(NCCN1CCOCC1)c1cc(-c2ccc(F)cc2)nc2ccccc12 | ? | 22% | -22 | -3% | -6% | -2%
Cc1ccc2ccc3cccnc3c2n1 | ? | ? | -78* | nt | 10% | ?
COCN(C#N)c1nc(N(C)C)nc(N(C)C)n1 | nt | -15%[46.1 µM] | 3 | 0% | 2% | ?
COc1ccc(Cn2c(=O)[nH]c3cc(C(=O)N4CCN(c5ccccc5F)CC4)ccc3c2=O)cc1 | nt | -1%[46.1 µM] | -14 | -2% | -10% | ?
CCCc1nnc(NC(=O)c2ccc(S(=O)(=O)N(C)c3ccccc3OC)cc2)s1 | -6% | 0% | 0 | -4% | ? | 4%
CCOC(=O)C1(Cc2cccc(Cl)c2)CCCN(C(=O)c2ccco2)C1 (stereo unspecified) | nt | nt | 10 | 3% | -3% | -6%
CS(=O)(=O)NCCNc1ncc(C(F)(F)F)cc1Cl | 0% | -8%[46.1 µM] | ? | -3% | 0% | -13%
CN(N)c1nc(-c2ccccc2)nnc1C(F)(F)F | 14% | -5% | -105* | -11% | 0% | -14%
CN(C)c1ccc(NC(=O)CSc2nc3ccccc3c(=O)n2C2CCCCC2)cc1 | ? | -25% | ? | -7% | -19% | ?
CN(CCCNC(=O)c1cccn2c(=O)c3ccccc3nc12)Cc1ccccc1 | -6% | ? | -19 | -2% | ? | 11µM*
CCCCNC(=O)c1cn(CC(C)C)c(=O)c2c1c1ccccc1n2C | ? | ? | 29 | 1% | -3% | -19%
COc1cccc(-c2nn(C)c3sc(C(=O)NCc4ccccn4)cc23)c1 | -21% | ? | 106 | -7% | -10% | 10µM*
CCn1ncc(/C=N\NC(=O)c2ccc3c(c2)c(C)c(C)n3Cc2ccccc2)c1C | -34% | ? | -26 | -1% | ? | -28%
CC1CN(C(=O)c2ccc(CNS(=O)(=O)c3cccc(C(F)(F)F)c3)cc2)CC(C)O1 (stereo unspecified) | -30% | 13µM* | -10 | -5% | -14% | ?
Cc1cccc(OCC(=O)NC(Cc2ccccc2)C(=O)O)c1 (stereo unspecified) | -7% | 3% | -26 | 10% | -19% | 11%
Cc1cccc2c1NC(=O)/C2=C\C(=O)c1cccs1 | ? | ? | -10 | -27% | ? | 30%
Cc1cc(Br)ccc1SCC(=O)OC/C(O)=C(\C#N)c1nc2ccccc2[nH]1 | nt | nt | -84* | 0% | -27% | 7%
O=C1NC(c2ccc(Cl)cc2)Nc2ccccc21 (stereo unspecified) | ? | -19%[14.2 µM] | -30 | 0% | 12% | 13%
